Pf apPOL inh: Pf-apPOL DNA polymerase inhibition. AID 1794808. Recombinant Pf-apPOL, molecular beacon fluorescence, 1.5 h. inhibition, % at 10 µM. 0.25% of 210,000 active
mHTT CaM bind: mHTT-calmodulin interaction abrogation. P42858. AlphaScreen His-mHTT/GST-CaM binding, luminescence. inhibition, % at 15 µM. 3.6% of 190,000 active. AID 1671202
Each line names hits and unclear results; the compound was inactive in the other large screens. Rows were chosen to be rich in hits. Some 3.5% of all compounds tested hit in one or more screens of this group. No stated cut-off is given here; in the data, active means inhibition above about 50%; inactive means the rest.

O=C1NC(=Nc2ccccc2)S/C1=C/c1cc(Br)cc(Cl)c1O	mHTT CaM bind 96
COc1cc(C(=O)Nc2ccc(-n3nncc3-c3ccccc3)cc2)cc(OC)c1OC	none
COc1ccc(OC)c(NC(=O)c2ccc(Cl)cc2)c1	none
COc1ccccc1NC(=O)N1CC(C)Oc2ccc(C)cc21 (stereo unspecified)	none
COc1ccccc1N1CCN(CC(O)COc2ccc(Cl)c(C)c2)CC1 (stereo unspecified)	mHTT CaM bind 99
CC(=O)Nc1ccc(C(=O)NC(C)CCc2ccccc2)cc1 (stereo unspecified)	none
CCOc1cc(C2c3sc(=O)[nH]c3SC3C4CCC(C4)C23)ccc1O (stereo unspecified)	mHTT CaM bind 100.3
O=C(c1cc(=O)c2ccccc2o1)N(CCc1cccs1)Cc1cccnc1	none
COc1ccc(OC)c(NC(=O)c2c(NC(=O)c3ccccc3F)sc3c2CCCC3)c1	none
Cc1oc(-c2ccc(Cl)cc2)cc1C(=O)NCc1ccco1	none
O=C(Nc1ccc(-c2ccc(=O)[nH]n2)cc1)c1ccc(-n2cccn2)nn1	none
CCN(CC)c1ccc(/C=C2/N=C(c3ccc(F)cc3)OC2=O)cc1	none
CC(C)C1C(=O)N(Cc2cn(CC3CCCCC3)nn2)CCS(=O)(=O)N1Cc1ccc(-c2cccc(CO)c2)cc1 (stereo unspecified)	mHTT CaM bind 55
COc1ccc([C@H]2C=C3CNS(=O)(=O)[C@H]3C[C@H]2OC(=O)c2cccc(C)c2)cc1	mHTT CaM bind 82
Cc1cccc(N(C)C(=O)CN(C)S(=O)(=O)c2ccc3[nH]c4c(c3c2)CCCC4)c1	mHTT CaM bind 62.3
COc1ccc(OC)c(Nc2nc3nonc3nc2Nc2ccc(F)cc2)c1	none
COc1ccc(Cl)cc1NC(=O)c1c(NCc2ccncc2)sc2c1CCCC2	mHTT CaM bind 79
Cc1ccc(C)c(Cc2c(C)nc3c(C(=O)NC4CC4)cnn3c2C)c1	mHTT CaM bind 53
CCCC1(C)N=C(c2ccc(OCC)cc2)CC(c2ccccc2O)N1 (stereo unspecified)	none
COc1ccc(OC)c(/C=C2/SC(N3CCOCC3)=NC2=O)c1	none
Cc1cn2c3c(=O)[nH]c(=O)n(C)c3nc2n1C(C(=O)O)C(C)C (stereo unspecified)	none
Cc1cc(C)nc(NC(=O)Cc2ccc(F)cc2)n1	none
N#Cc1c(N)nc(SCC(=O)c2ccccc2)c(C#N)c1-c1ccc(O)cc1	mHTT CaM bind 62
Fc1cccc(CN[C@H]2CCC23CCC(c2ccccc2)CC3)c1 (stereo partly specified)	none
O=C1c2cccc([N+](=O)[O-])c2C(=O)N1c1cccc(C(F)(F)F)c1	none
CC1=C(/C=C/c2ccc(Cl)cc2Cl)C(=O)c2ccccc2C1=O	mHTT CaM bind 68
N#Cc1nc(COc2ccccc2Cl)oc1N1CCCCC1	none
O=C(NC(Nc1cccc(Cl)c1)C(Cl)(Cl)Cl)c1cccc([N+](=O)[O-])c1 (stereo unspecified)	mHTT CaM bind 95.0
COc1ccc(CNc2cc([N+](=O)[O-])ccc2OC)cc1	none
Cc1ccc(NC(=O)CCNS(=O)(=O)c2ccc(Br)s2)cc1Cl	none
COc1cc(CN2CCN(c3cc(C)ccc3C)CC2)cc(I)c1O	mHTT CaM bind 85
O=S(=O)(Nc1ccc(N2CCOCC2)cc1)c1ccc(Cl)cc1	none
CC1=CCC2C(=O)N(c3ccc(I)cc3)C(=O)C2C1 (stereo unspecified)	none (no result: mHTT CaM bind)
O=C1CCC[C@@H]2C[C@@]3(C[C@@H]4CCN1[C@H]24)Nc1cc(Cl)ccc1NC3=NCc1ccccc1	mHTT CaM bind 62
Cc1cc(OCCNCCO)cc(C)c1Cl	none
O=C(c1cccs1)N1CCN(c2cc(N3CCCCCC3)c(F)cc2[N+](=O)[O-])CC1	mHTT CaM bind 59.7
CC1CCCCC1N1C(=O)c2ccccc2C1C(=O)NC1CCCCC1 (stereo unspecified)	mHTT CaM bind 52.0
Cc1ccc(NCC(O)Cn2c(C)c(C)c3ccccc32)c(C)c1 (stereo unspecified)	mHTT CaM bind 82.0
Cc1cccc(COC[C@H](Cc2ccccc2)N2CCN(C(=O)c3ccc(C(F)(F)F)cc3)CCC2=O)c1	mHTT CaM bind 99
CC(C)CNC(=O)C1CCCN(c2nc3ccsc3c(=O)n2Cc2ccccc2)C1 (stereo unspecified)	none
CN(C)c1ncnc2c1C(c1ccc([N+](=O)[O-])cc1)c1c(ncnc1N(C)C)O2	none
NS(=O)(=O)c1ccc(NC(NC(=O)c2cccc(Cl)c2)C(Cl)(Cl)Cl)cc1 (stereo unspecified)	none
COc1cc(/C=C2/SC(=Nc3cc(C)cc(C)c3)NC2=O)cc([N+](=O)[O-])c1O	mHTT CaM bind 54
Cc1ccc(-c2nnc(N3CCC(C(=O)NCc4ccncc4)CC3)o2)cc1	none
O=S(=O)(c1cccs1)N1CCCCC1c1nncn1CC1CC1 (stereo unspecified)	none
COc1nc(Cl)cc(C)c1C(=O)NCCc1ccccc1	none
COc1ccc(NC(=O)C2CCCN(c3cn[nH]c(=O)c3)C2)cc1OC (stereo unspecified)	none
O=C(c1cccnc1)N1CCN(c2ccc([N+](=O)[O-])cc2)CC1	none
Cc1ccsc1C1C(C#N)=C(N)SC(N)=C1C#N	none
O=[N+]([O-])c1cccc(/C=C/c2ccc3ccccc3n2)c1	none
CCn1cc(C(=O)O)c(=O)c2cc(F)c(N3CCN(C(=O)c4cccc(C)c4)CC3)cc21	none
N#CC1=C(N)SC(N)=C(C#N)C1c1ccc([N+](=O)[O-])s1	mHTT CaM bind 67 (no result: Pf apPOL inh)
COC(=O)c1ccc(NCc2cccs2)cc1	none
O=C(c1ccccc1)N1CCC(c2cnn(-c3ccccc3)c2)CC1	none
O=c1cc(-c2ccccc2)oc2c(CN3CCCC3)c(O)c(CN3CCCC3)c(O)c12	none
COc1ccccc1NC(=O)c1c(NC(=O)c2ccco2)sc2c1CCCC2	none
O=C(c1ccoc1)N1CCC2(C1)NCc1ccccc1NC2=NC1CCCC1 (stereo unspecified)	none
COc1ccc2c(c1)C1C=CCC1C(c1ccc([N+](=O)[O-])cc1)N2 (stereo unspecified)	mHTT CaM bind 95
CC1C(=O)N(Cc2cn(CC3CCCCC3)nn2)CCS(=O)(=O)N1Cc1ccc(-c2ccc(F)cc2)cc1 (stereo unspecified)	mHTT CaM bind 58
Cc1ccc(CNC(=O)c2cnn3c(C)c(Cc4cccc(Br)c4)c(C)nc23)cc1	none
O=c1[nH]onc1N1CCOCC1	none (no result: Pf apPOL inh)
CC1(C)OC2COC3OC(C)(C)OC3C2O1 (stereo unspecified)	none (no result: mHTT CaM bind)
COc1cccc(C2C(C(=O)Nc3ccccc3)=C(C)Nc3nc(-c4ccccc4)nn32)c1OC (stereo unspecified)	mHTT CaM bind 70
CC(C)(C)c1ccc(OCC(O)CN2CCN(CCO)CC2)cc1 (stereo unspecified)	none
N#CC1=C(N)OC2=C(C(=O)CC(c3ccccc3)C2)C1c1cccc(F)c1 (stereo unspecified)	none
COc1cccc(CNc2cccc(F)c2)c1	none
Cc1cc(Cl)ccc1OC(C)C(=O)N1CCN(c2ccc([N+](=O)[O-])cc2)CC1 (stereo unspecified)	Pf apPOL inh 54.8
COc1cc(OC)c(NC(=O)CSc2nnc(-c3ccco3)c(-c3ccco3)n2)cc1Cl	none
COC(=O)c1ccc(C(=O)OC)c(NC(=O)N2CC3CCCN3c3ccccc32)c1 (stereo unspecified)	mHTT CaM bind 57.6
CCN(C)c1ccc(/C=C2/C(=O)N(c3cccc(Cl)c3)N=C2C)cc1	mHTT CaM bind 68.0
COc1ccccc1NC(=O)c1c(NC(=O)Cc2ccccc2)sc2c1CCC2	none

High-throughput results from PubChem.
